High-throughput results from PubChem BioAssay.
JMJD2A Tudor inh – inhibitors of human JMJD2A Tudor domain; AlphaScreen JMJD2A-Tudor / H3K4me3 peptide binding; AID 504339; Potency, µM (titrated, usually from 114 µM), actives largely listed as inhibitors; O75164; 390,000 compounds, 4.4% hits; further: nearly all actives have a fitted effect of over 50% in size
BAZ2B inh – BAZ2B (human) inhibition; Q9UIF8; AlphaScreen BAZ2B-H3K14Ac peptide displacement; Potency, µM (highest dose often 114 µM), actives largely listed as inhibitors; 360,000 compounds, 4.4% hits; AID 504333; further: nearly all actives have a fitted effect of over 60% in size
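BAZ2B 50 nM plus b-H3(5-23)K14Ac 50 nM, PBS pH 7.4/0.01% Tween-20, 30 min RT; compound added (max 110 uM), 30 min RT; streptavidin donor/Ni-chelate acceptor beads 10 ug/mL final, 20 min dark; AlphaScreen read.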
G9a block – inhibitors of human histone lysine methyltransferase G9a; Q96KQ7; G9a H3K9 monomethylation, AlphaScreen, 2 h; Potency, µM (top dose mostly 102 µM), hits mostly inhibitors; 350,000 compounds, 8.8% hits; AID 504332; further: nearly all actives have a fitted effect of over 75% in size
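Using a bead-based AlphaScreen, monomethylated H3K9 product from 2 h room-temperature reactions (G9a 20 nM, peptide 500 nM, SAM 20 uM) was detected with 0.5 ug/mL rabbit anti-H3K9me1 antibody.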
Sfp PPTase inh – inhibitors of Bacillus subtilis Sfp phosphopantetheinyl transferase | Q9F4F7 | Biochemical Sfp PPTase activity, qHTS | Potency, µM, most hits filed as inhibitors | 310,000 compounds, 3.5% hits;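 further: the enzyme is Sfp with the accession as filed and its product quenches rhodamine fluorescence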
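Buffer: 50 mM Hepes-Na pH 7.6, 10 mM MgCl2, 0.01% Nonidet P-40, 0.01% BSA. Enzyme 15 nM, pre-exposed to compound 15 min; substrates then added and fluorescence change tracked over 30 min.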
L3MBTL1 block – blocks human L3MBTL1; AlphaScreen L3MBTL1–H3K9me1 peptide binding; 230,000 compounds, 0.66% hits; Potency, µM (top dose mostly 57.1 µM), most hits filed as inhibitors; Q9Y468; further: nearly all actives have a fitted effect of over 60% in size
Target sequence (Q9Y468 whole entry, looked up): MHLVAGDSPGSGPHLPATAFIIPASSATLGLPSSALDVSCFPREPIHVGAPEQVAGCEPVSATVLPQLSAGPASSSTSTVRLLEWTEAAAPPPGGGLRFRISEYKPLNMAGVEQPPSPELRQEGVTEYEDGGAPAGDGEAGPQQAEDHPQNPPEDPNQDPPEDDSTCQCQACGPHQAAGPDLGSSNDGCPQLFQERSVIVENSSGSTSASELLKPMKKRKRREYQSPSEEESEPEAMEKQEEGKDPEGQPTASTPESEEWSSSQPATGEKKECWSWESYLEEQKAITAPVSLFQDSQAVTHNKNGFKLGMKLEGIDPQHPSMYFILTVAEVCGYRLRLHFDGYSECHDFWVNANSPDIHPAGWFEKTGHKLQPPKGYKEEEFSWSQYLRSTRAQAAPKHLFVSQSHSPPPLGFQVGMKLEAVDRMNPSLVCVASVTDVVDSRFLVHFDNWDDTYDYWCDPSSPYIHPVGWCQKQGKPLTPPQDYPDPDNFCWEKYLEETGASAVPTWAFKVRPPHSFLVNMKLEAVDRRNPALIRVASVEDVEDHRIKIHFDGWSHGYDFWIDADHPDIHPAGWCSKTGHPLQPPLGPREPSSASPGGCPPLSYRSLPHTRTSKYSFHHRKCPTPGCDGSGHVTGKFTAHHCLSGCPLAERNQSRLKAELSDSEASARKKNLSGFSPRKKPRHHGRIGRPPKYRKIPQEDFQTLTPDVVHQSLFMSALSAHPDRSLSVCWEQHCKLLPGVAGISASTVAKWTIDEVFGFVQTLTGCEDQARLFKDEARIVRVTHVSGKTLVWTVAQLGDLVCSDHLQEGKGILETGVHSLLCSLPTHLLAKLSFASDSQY
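Displacement of a biotinylated histone H3(1-15) peptide monomethylated at Lys9 (75 nM) from L3MBTL1 (50 nM) was measured by AlphaScreen after a 30 min room-temperature compound incubation; cefsulodin titration served as intraplate control.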
HP1b binding inh – blocks HP1-beta chromodomain binding to methylated histone tails. P83916. AlphaScreen HP1-beta / biotin-H3K9me3 peptide binding. 390,000 compounds, 0.56% hits. Potency, µM (highest dose often 114 µM), most hits filed as inhibitors; further: nearly all actives have a fitted effect of over 70% in size
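HP1-beta protein (50 nM final) preincubated 30 min at room temperature with biotinylated H3(1-18)K9me3 peptide (50 nM) in PBS pH 7.4, 0.01% Tween-20, then compound added for 30 min. AlphaScreen streptavidin donor/nickel chelate acceptor beads (10 ug/mL final), 30 min dark, luminescence read.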
Numbers stand for hits; i = inactive; ? = inconclusive; nt = no result shown; ! = not active in a repeat; [ ] = remark or other dose. The list is not random: actives were taken first. Their share in the collection is about 12%. The call rests on the fitted dose curve; in most records, active means well fitted curve in the direction sought with a large enough effect; inconclusive means small, poorly fitted or top-dose-only effect, or another doubt; inactive means no such curve, though single readings can be large; an effect the other way counts as inactive or inconclusive.

SMILES	JMJD2A Tudor inh	BAZ2B inh	G9a block	Sfp PPTase inh	L3MBTL1 block	HP1b binding inh
Cc1ccc(S(=O)(=O)n2nc(-c3ccco3)nc2N)cc1	i	i	nt	89µM	i	i
CCOc1ccccc1C(=O)Nc1cc2c(cc1N1CCCC1)n(CC)c(=O)n2CC	50µM	18µM	45µM	i	nt	i
CN(C(=O)COC(=O)c1ccccc1Cc1ccccc1)c1c(N)n(Cc2ccccc2)c(=O)[nH]c1=O	i	i	50µM	nt	i	i
NC(=O)Cn1c(=O)n(C2CCCCC2)c(=O)c2c3c(sc21)CCCCC3	i	i	i	50µM	i	i
CCc1ccc(OC(=O)Nc2ccccc2)cc1	i	i	i	i	i	i
CCn1c(N)c(C(=O)NCCCOC)sc1=S	i	?	28.2µM	20µM	i	50.1µM
COc1ccc(C(=O)NCC23C=CC(O2)C2C(=O)N(Cc4ccccc4)C(=O)C23)cc1 (stereo not drawn)	i	i	?	?	i	i
O=C(O)c1cccc2c1C(=O)c1ccc(-c3ccc(F)cc3F)cc1S2(=O)=O	i	i	i[2.33 µM]	nt	i	i
CC1=NN2C(=N)/C(=C\c3cc(C)n(-c4cccc(C)c4)c3C)C(=O)N=C2S1	i	i	i	i	i	i
O=C(Cn1cnc2ccccc21)N/N=C/c1ccccn1	i	10µM	i[0.501 µM]	79.4µM	i	i
CCNC(=S)Nc1ccc(N(c2ccccc2)C(C)C)cc1	?	i	?	?	nt	i
O=C(CN1CCOCCOCCN(CC(=O)Nc2ccccc2)CCOCC1)Nc1ccccc1	i	i	31.6µM	i	i	i
O=C(O)CN1C(=O)SC(Nc2ccc(C(=O)O)cc2)C1=O (stereo not drawn)	i	?	?	i	nt	i
CCCNC(=S)Nc1cc2oc3ccccc3c2cc1OC	i	?	i[0.501 µM]	i	nt	i
O=C(O)CCC/C=C\CC1C2CCC(O2)C1CNNC(=O)Nc1ccccc1 (stereo not drawn)	nt	nt	i	i	nt	nt
CC(C)Cc1ccc(CN2CCCC(NC(=O)CCN3CCCO3)C2)cc1 (stereo not drawn)	i	i	79.4µM	i	nt	i
COc1cc2c(cc1OC)C1=C(C#N)CC/C(=N\S(=O)(=O)c3ccccc3)N1CC2	i	i	79.4µM	i	i	i
O=C(N/N=C/c1ccccn1)C(O)c1ccccc1 (stereo not drawn)	i	?	0.708µM	?	nt	i
Cc1cccc2sc(N(CCN3CCOCC3)C(=O)CCS(=O)(=O)c3ccccc3)nc12	i	i	50.1µM	nt	i	i
CCN(CC)c1ccc(S(=O)(=O)N2CCOCC2)cc1NC(=O)CN1CCN(Cc2ccccc2)CC1	18µM	22µM	?	79µM	nt	?
NC(Cc1cccc(-c2ccccc2CP(=O)(O)O)c1)C(=O)O (stereo not drawn)	nt	nt	9.47µM!	nt	nt	nt
COC(=O)CSc1nc2ccc(N)cc2s1	i	i	18µM	i	i	i
O=C1C(=O)N(CCCn2ccnc2)C(c2cccnc2)/C1=C(/O)c1ccc(F)cc1 (stereo not drawn)	?	?	i	i	i	i
COc1ccc(/C=N\Nc2ccccn2)c(OC)c1	i	i	i	i	i	i
COc1ccc(N=Nc2[nH]c3ccc(C)cc3c2O)cc1	i	?	11.2µM	i	i	i
SMILES	JMJD2A Tudor inh	BAZ2B inh	G9a block	Sfp PPTase inh	L3MBTL1 block	HP1b binding inh
Cc1cccc(S(=O)(=O)c2cn(C)c3cc(N4CCC(C)CC4)c(F)cc3c2=O)c1	i	i	i	nt	nt	i
CN(C)CCOc1cccc(Cl)c1	22.4µM	?	8.91µM	i	i	?
CCCCN(CCCC)S(=O)(=O)c1ccc(SCC(=O)OCC)c([N+](=O)[O-])c1	?	i	i	i	nt	79.4µM
COc1ccc(OC)c(CCNC(=O)c2c(C)nn(-c3ccc(F)cc3)c2-n2cccc2)c1	i	?	?	nt	nt	i
Nc1nc(N)nc(Cc2ccccc2O)n1	i	i	i[0.501 µM]	nt	i	i
Cc1ccc(-c2nn3c(C)nnc3s2)cc1NC(=O)c1ccc(Br)o1	i	i	?	i	i	i
CCSC1=C(C#N)C2(CCCC2)C(C#N)=C(N)N1	?	i	20µM	?	i	i
CCOc1ccc(-c2csc(Cn3c(CN4CCN(C)CC4)nc4ccccc4c3=O)n2)cc1	22.4µM	?	22.4µM	?	i	?
CN1C(=S)N(c2cccnc2)C(=O)/C1=C\c1ccc(N(C)C)cc1	?	11.2µM	?	?	i	i
CCOC(=O)c1ccccc1NC(=O)CCc1c(C)nc2ncnn2c1C	i	i	i	nt	nt	i
CN(C)c1oc(-c2ccccc2Cl)nc1P(=O)(c1ccccc1)c1ccccc1	56µM	?	?	?	nt	i
S=c1[nH]nc(CSCc2ccccc2Cl)n1-c1ccccc1	i	i	nt	i	i	i
OC1(c2nc3ccccc3[nH]2)CCCCC1	i	i	i[2.33 µM]	nt	i	i
CCCn1nc([N+](=O)[O-])c(C(C#N)c2nc3ccccc3s2)c(Cl)c1=O (stereo not drawn)	16µM	10µM	7.1µM	i	nt	11µM
COc1ccccc1-n1ccnc1SCC(=O)NC1CCCC1	i	i	i	i	nt	i
Cc1ccccc1NS(=O)(=O)c1ccc(C(=O)NCC(C)(C)N2CCOCC2)cc1	i	i	i[0.501 µM]	nt	i	i
O=[N+]([O-])c1ccc(S(=O)(=O)N/N=C/c2ccc3c(c2)OCO3)cc1	i	?	50.1µM	i	nt	i
O=C(O)C[CH2][Ge](=[O])[O][Ge](=[O])[CH2]CC(=O)O	nt	nt	i	i	nt	nt
CC(C)CC1NC(=O)N(CC(=O)Nc2cc(S(=O)(=O)N3CCOCC3)ccc2Cl)C1=O (stereo not drawn)	i	nt	nt	nt	i	i
